Several values for one entry are separate records, joined by “and”; a condition that tells them apart may be missing. Equal values may be shown once. Results filed as inconclusive are left out. Some structures have more than one record in an assay (separate samples or runs), and their calls can disagree. Activity calls are given as the source filed them. The calls were made as follows, unless noted: active = hit-call score of the fitted dose curve at least 0.9, where 1 is the maximum; inconclusive = response in the unintended direction; inactive = score below 0.9.
Columns and labels:
[1] = read-out: alkyl and aryl transferase (GSTA2), GSTA2 (gene 2939); experiment: CLD_GSTA2_6hr: CellzDirect (CLD) Gene Expression Assay for alkyl and aryl transferase (GSTA2) at 6 hours (AID 2283666)
Outline: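 Primary human hepatocytes from two donor preparations were dosed daily with fresh compound at multiple concentrations, 0.2% DMSO vehicle. GSTA2 mRNA was measured at 6 hours by qNPA chemiluminescence; induction fitted relative to DMSO, with cytotoxicity flagged morphologically.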

[2] = Tanguay_ZF_120hpf_TR_legacy: (Legacy) Oregon State University Tanguay Lab 120 Hour Post-fertilization zebrafish Assay for Touch Response (AID 2283667)
Outline: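 Tropical 5D wild-type zebrafish embryos statically exposed to 120 hpf at 28°C, sealed and dark-covered, 0.64% DMSO final; touch response scored as present/absent by brightfield microscopy at 120 hpf. Trimethyltin chloride 5 uM positive control; dead embryos not scored.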

[3] = read-out: organic anion transporter (SLCO1B1), SLCO1B1 (gene 10599); experiment: CLD_SLCO1B1_6hr: CellzDirect (CLD) Gene Expression Assay for organic anion transporter (SLCO1B1) at 6 hours (AID 2283668);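 also: active means mRNA induction above DMSO baseline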
Outline: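 Primary human hepatocytes dosed daily with test chemicals (multiple concentrations) in 0.2% DMSO vehicle; harvested at 6 h. SLCO1B1 mRNA quantified by qNPA chemiluminescence, fitted as gain-of-signal versus DMSO; cytotoxicity from phase-contrast morphology flagged alongside.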

[4] = read-out: xenobiotic metabolism (CYP1A1), CYP1A1 (gene 1543); experiment: CLD_CYP1A1_24hr: CellzDirect (CLD) Gene Expression Assay for xenobiotic metabolism (CYP1A1) at 24 hours (AID 2283673);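 also: CYP1A1 mRNA level by quantitative nuclease protection with chemiluminescence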
Outline: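 Primary human hepatocytes dosed daily with fresh solutions in 0.2% DMSO vehicle. mRNA measured at 24 h by quantitative nuclease protection assay with chemiluminescence; gain-of-signal fit versus DMSO, with morphology-based cytotoxicity flags.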

[5] = read-out: Cytochrome P450 2B6 (Homo sapiens) (UniProt P20813); experiment: CLD_CYP2B6_6hr: CellzDirect (CLD) Gene Expression Assay for xenobiotic metabolism (CYP2B6) at 6 hours (AID 2283677);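 also: actives raise CYP2B6 transcript above DMSO baseline so AC50 marks an inducer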
Outline: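 Primary human hepatocytes dosed with chemicals at multiple concentrations, vehicle 0.2% DMSO; CYP2B6 mRNA induction measured 6 h after dosing by quantitative nuclease protection assay with chemiluminescence, gain of signal fitted relative to DMSO.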

[6] = CCTE_Padilla_ZF_144hpf_TERATOSCORE: (Legacy) CCTE's 144 Hour Post-fertilization zebrafish Assay Teratoscore, Padilla Lab (AID 2283679; active = hit-call score of the fitted dose curve at least 0.9, where 1 is the maximum; inactive = score below 0.9;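 as to AC50: zebrafish embryos with chorions exposed by immersion from 6-8 hpf to 5 dpf with daily renewal; teratogenicity score from eye scoring of death hatching and malformations at 144 hpf; higher score means more developmental defects relative to DMSO baseline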)
Outline: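 Larvae scored by eye at 144 hpf for death, hatching and malformations after a day in clean Hanks'. Before that, daily-renewed exposure at 80 uM (0.4% DMSO, 26C) from roughly 6-8 hpf through 5 dpf, 4 embryos per chemical.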

[7] = read-out: Cytochrome P450 3A4 (Homo sapiens) (UniProt P08684); experiment: CLD_CYP3A4_6hr: CellzDirect (CLD) Gene Expression Assay for xenobiotic metabolism (CYP3A4) at 6 hours (AID 2283680)
Outline: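 Primary human hepatocytes (two donor preparations) dosed; CYP3A4 mRNA harvested at 6 h and quantified by qNPA chemiluminescence. Gain of signal fitted against 0.2% DMSO vehicle; cytotoxicity flagged by phase-contrast morphology.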

[8] = read-out: Glyceraldehyde-3-phosphate dehydrogenase (Homo sapiens) (UniProt P04406); experiment: CLD_GAPDH_6hr: CellzDirect (CLD) Gene Expression Assay for Baseline Control (Glyceraldehyde 3-phosphate dehydrogenase) at 6 hours (AID 2283681);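 also: active means increased signal relative to DMSO vehicle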
Outline: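 Primary human hepatocytes from two donor preparations, dosed at multiple concentrations with 0.2% DMSO vehicle; GAPDH mRNA measured 6 h after dosing by chemiluminescent quantitative nuclease protection assay (qNPA) on denatured lysates. Serves as background control; cytotoxicity annotated by morphology.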

[9] = read-out: ABC Transporter (ABCB1), ABCB1 (gene 5243); experiment: CLD_ABCB1_24hr: CellzDirect (CLD) Gene Expression Assay for ABC Transporter (ABCB1) at 24 hours (AID 2283684)
Outline: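 Primary human hepatocytes, two donor preparations, dosed daily with fresh solutions; vehicle 0.2% DMSO; harvested at 24 h. ABCB1 mRNA measured by quantitative nuclease protection assay (chemiluminescence); morphology-based cytotoxicity annotated.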

[10] = read-out: Cytochrome P450 3A4 (Homo sapiens) (UniProt P08684); experiment: CLD_CYP3A4_24hr: CellzDirect (CLD) Gene Expression Assay for xenobiotic metabolism (CYP3A4) at 24 hours (AID 2283689)
Outline: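 Primary human hepatocytes from two donors dosed daily with fresh compound for two days, 0.2% DMSO vehicle. CYP3A4 mRNA at 24 hr by qNPA chemiluminescence; gain-of-signal fit versus DMSO, cytotoxicity flagged by morphology.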

[11] = read-out: sulfotransferase (SULT2A), SULT2A1 (gene 6822); experiment: CLD_SULT2A_24hr: CellzDirect (CLD) Gene Expression Assay for sulfotransferase (SULT2A) at 24 hours (AID 2283694)
Outline: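 Primary human hepatocytes from two donor preparations were dosed daily with fresh solutions, vehicle 0.2% DMSO. At 24 h, lysates went to quantitative nuclease protection (qNPA) with S1 digestion and chemiluminescent readout. Cytotoxicity was annotated from phase-contrast morphology.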

[12] = read-out: Cytochrome P450 2C19 (Homo sapiens) (UniProt P33261); experiment: CLD_CYP2C19_24hr: CellzDirect (CLD) Gene Expression Assay for xenobiotic metabolism (CYP2C19) at 24 hours (AID 2283687);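 also: activity means mRNA induction above DMSO vehicle baseline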
Outline: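 Primary human hepatocytes (two donor preparations) dosed daily with fresh test chemical in 0.2% DMSO vehicle; CYP2C19 mRNA induction measured at 24 h by quantitative nuclease protection assay with chemiluminescence, fitted for gain of signal versus DMSO.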

[13] = read-out: Glyceraldehyde-3-phosphate dehydrogenase (Homo sapiens) (UniProt P04406); experiment: CLD_GAPDH_24hr: CellzDirect (CLD) Gene Expression Assay for Baseline Control (Glyceraldehyde 3-phosphate dehydrogenase) at 24 hours (AID 2283692)
Outline: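 Primary human hepatocytes (two donor preparations) dosed daily for two days, 0.2% DMSO vehicle; GAPDH mRNA measured at 24 h by qNPA chemiluminescence as a background control, gain-of-signal fitted against DMSO.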

[14] = CCTE_Simmons_CellTiterGLO_HEK293T: Viability Assessment in CCTE's Assays for Thyroperoxidase (TPO) Inhibition, Simmons Lab (AID 2283665);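 as to AC50: cells exposed to compound for 24 h before readout; actives reduce ATP signal below DMSO vehicle meaning cytotoxicity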
Outline: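 Cytotoxicity counter-screen: human HEK293T cells in low-serum (1% FBS) medium receive test chemical, 5 nM to 87.5 uM final, for 24 h; ATP is quantified by luciferase luminescence.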

[15] = read-out: ABC Transporter (ABCB11), ABCB11 (gene 8647); experiment: CLD_ABCB11_24hr: CellzDirect (CLD) Gene Expression Assay for ABC Transporter (ABCB11) at 24 hours (AID 2283674; active = hit-call score of the fitted dose curve at least 0.9, where 1 is the maximum; inactive = score below 0.9)
Outline: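 Primary human hepatocytes were dosed daily for two days, with 0.2% DMSO vehicle. ABCB11 mRNA induction was measured at 24 hours by quantitative nuclease protection assay with chemiluminescence. Gain of signal was fitted relative to DMSO.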

[16] = read-out: HMG-CoA synthase (HMGCS2), HMGCS2 (gene 3158); experiment: CLD_HMGCS2_6hr: CellzDirect (CLD) Gene Expression Assay for HMG-CoA synthase (HMGCS2) at 6 hours (AID 2283682);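 also: actives raise HMGCS2 transcript above the 0.2% DMSO vehicle baseline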
Outline: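 Primary human hepatocytes dosed daily with fresh chemical, 0.2% DMSO vehicle; HMGCS2 mRNA measured at 6 h by qNPA chemiluminescence. Gain of signal fitted against DMSO; cytotoxicity flagged from phase-contrast morphology.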

[17] = read-out: Cytochrome P450 2C9 (Homo sapiens) (UniProt P11712); experiment: CLD_CYP2C9_24hr: CellzDirect (CLD) Gene Expression Assay for xenobiotic metabolism (CYP2C9) at 24 hours (AID 2283688)
Outline: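 Primary human hepatocytes from two donor preparations, dosed daily for two days at multiple concentrations; vehicle 0.2% DMSO. CYP2C9 mRNA induction at 24 h measured by qNPA chemiluminescence relative to DMSO; cytotoxicity annotated from morphology.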

[18] = read-out: Cytochrome P450 (CYP24A1_1), CYP24A1 (gene 1591); experiment: LTEA_HepaRG_CYP24A1_1: Life Technologies and Expression Analysis (LTEA) Assay for Cytochrome P450 (CYP24A1_1) using HepaRG (AID 2283671; active = hit-call score of the fitted dose curve at least 0.9, where 1 is the maximum; inactive = score below 0.9); details: mRNA level, 48 h; actives raise or lower the signal
Outline: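 Differentiated human HepaRG cells in serum-free induction medium, exposed 48 h in duplicate to eight half-log concentrations from 100 uM top, 0.5% DMSO. Transcript measured by TaqMan qRT-PCR, normalised to ACTB, GAPDH, POLR2A; bidirectional fitting versus DMSO.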

Measured: AC50

Chain of Glyceraldehyde-3-phosphate dehydrogenase (Homo sapiens) (P04406 whole entry, looked up): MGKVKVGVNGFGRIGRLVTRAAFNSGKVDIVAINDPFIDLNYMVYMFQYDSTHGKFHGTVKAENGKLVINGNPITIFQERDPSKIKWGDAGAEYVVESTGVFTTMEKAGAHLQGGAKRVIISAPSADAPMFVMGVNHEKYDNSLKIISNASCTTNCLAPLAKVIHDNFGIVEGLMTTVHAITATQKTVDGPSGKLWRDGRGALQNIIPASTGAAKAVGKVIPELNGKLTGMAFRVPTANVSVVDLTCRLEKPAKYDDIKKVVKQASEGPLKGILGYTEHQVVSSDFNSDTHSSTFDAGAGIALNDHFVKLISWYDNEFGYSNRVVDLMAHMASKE
Chain of Cytochrome P450 2C19 (Homo sapiens) (P33261 whole entry, looked up): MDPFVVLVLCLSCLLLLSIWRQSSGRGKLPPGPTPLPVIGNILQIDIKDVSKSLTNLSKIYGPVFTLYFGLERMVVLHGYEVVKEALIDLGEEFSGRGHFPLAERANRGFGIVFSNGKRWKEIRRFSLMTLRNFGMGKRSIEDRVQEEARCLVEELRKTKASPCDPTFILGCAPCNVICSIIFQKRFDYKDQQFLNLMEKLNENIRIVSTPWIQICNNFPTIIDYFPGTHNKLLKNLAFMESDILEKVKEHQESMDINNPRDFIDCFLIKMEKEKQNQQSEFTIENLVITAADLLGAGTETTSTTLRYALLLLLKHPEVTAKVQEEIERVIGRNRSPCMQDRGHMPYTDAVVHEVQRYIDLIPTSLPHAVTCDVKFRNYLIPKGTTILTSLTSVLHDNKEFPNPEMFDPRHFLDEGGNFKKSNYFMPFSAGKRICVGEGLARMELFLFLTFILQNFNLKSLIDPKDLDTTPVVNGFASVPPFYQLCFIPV
Chain of Cytochrome P450 3A4 (Homo sapiens) (P08684 whole entry, looked up): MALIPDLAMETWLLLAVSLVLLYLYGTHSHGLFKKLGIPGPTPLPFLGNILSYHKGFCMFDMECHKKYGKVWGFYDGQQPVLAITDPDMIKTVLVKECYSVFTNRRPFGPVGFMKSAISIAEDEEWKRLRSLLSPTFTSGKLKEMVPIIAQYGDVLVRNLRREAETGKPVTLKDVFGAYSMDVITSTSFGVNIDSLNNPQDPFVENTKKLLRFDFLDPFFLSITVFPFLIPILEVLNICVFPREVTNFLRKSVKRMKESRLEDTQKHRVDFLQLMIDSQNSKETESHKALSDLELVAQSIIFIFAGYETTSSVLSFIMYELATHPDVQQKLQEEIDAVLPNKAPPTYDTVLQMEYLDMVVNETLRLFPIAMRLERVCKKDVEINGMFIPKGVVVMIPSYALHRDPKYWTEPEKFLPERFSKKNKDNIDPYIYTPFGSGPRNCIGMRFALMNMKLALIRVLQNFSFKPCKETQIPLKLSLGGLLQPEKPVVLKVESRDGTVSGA

CCCN(CCC)c1c([N+](=O)[O-])cc(C(F)(F)F)c(N)c1[N+](=O)[O-]
inactive: [1] | [2] | [3] | [6] | [7] | [8] | [9] | [11]
active: [4] 3.83 µM | [5] 0.752 µM | [10] 8.44 µM

CCSC(=O)N(CC(C)C)CC(C)C
active: [5] 3.55 µM
inactive: [1] | [2] | [3] | [6] | [8] | [9] | [12] | [13]

CC(C)(c1ccc(O)cc1)c1ccc(O)cc1
active: [2] 47.4 µM and 24.4 µM and 46 µM | [5] 14.2 µM | [6] 57 µM and 66.2 µM
not listed: [3] | [13] | [18]
inactive: all other assays above

CCNc1nc(N)nc(Cl)n1
inactive: [1] | [2] | [4] | [15] | [6] | [7] | [8] | [9] | [17] | [13]

CC(C)CCCCCCc1ccc(O)cc1
active: [14] 6.47 µM | [6] 8.06 µM
inactive: [2]

CCCCOCCOCCOCc1cc2c(cc1CCC)OCO2
active: [4] 2.56 µM | [5] 1.27 µM | [6] 15.3 µM
inactive: [14] | [2] | [18] | [9] | [17] | [11]

CCC(C)OC(=O)N1CCCCC1CCO (stereo unspecified)
not listed: [4] | [7] | [10] | [14] | [17] | [18]
inactive: all other assays above

O=C(Nc1ccc([N+](=O)[O-])cc1Cl)c1cc(Cl)ccc1O
active: [14] 5.34 µM | [4] 7.01 µM | [6] 1.65 µM
inactive: [1] | [3] | [9] | [17] | [10] | [11]

CCCCOC(=O)C(C)Oc1ccc(Oc2ccc(C(F)(F)F)cn2)cc1 (stereo unspecified)
active: [6] 16.1 µM
not listed: [4] | [9] | [13] | [14] | [15] | [18]
inactive: all other assays above

S=C([S-])NCCNC(=S)[S-].[Mn+2]
active: [6] 1.04 µM
not listed: [5] | [7] | [11] | [12] | [14] | [15] | [17]
inactive: all other assays above

CCCN(CCC)C(=O)SCC
inactive: [1] | [2] | [3] | [4] | [15] | [5] | [6] | [7] | [8] | [9] | [12] | [17] | [10] | [13] | [11]
active: [5] 0.165 µM

CSC(=O)c1cccc2nnsc12
active: [4] 20 µM | [6] 12.7 µM
not listed: [3] | [8] | [15] | [17] | [18]
inactive: all other assays above

c1ccc2[nH]c(-c3cscn3)nc2c1
active: [4] 0.226 µM | [5] 10.2 µM | [6] 52.8 µM
inactive: [1] | [2] | [8]

Reference: PubChem BioAssay (EPA / NIEHS)
